From PubChem BioAssay (NCI)
The panel holds about 83,000 compounds, 20% with a hit somewhere; the sample as a whole holds those more often.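 Step 1: grow cells in 96-well plates. Step 2: add test compound at a single concentration. Step 3: incubate 48 h. Step 4: record percent growth.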 Values without a mark were called inactive. The calls were made as follows: active = growth percent below 10; inactive = the rest.

System: MDA-MB-468 breast
Assay: NCI-60 one-dose screen, 48 h (100 = growth as untreated, 0 = no growth, -100 = all killed)
Details: 10 µM unless noted

Structure (SMILES) | growth [%]
Nc1c(C(=O)Nc2ccccc2)sc2nc3c(cc12)CN(CCc1ccccc1)CC3 | 107
O=S(=O)(NCCNc1nccc(-c2c(-c3cccc(O)c3)nc3occn23)n1)c1ccccc1 | 88.4
C=C(C)[C@H]1CC/C(C)=C/CC[C@]2(C)O[C@H]2CC/C(COC(C)=O)=C\C1=O | 115
